# The source made the active and inactive calls. How the source made its calls: active means hit-call score of the fitted dose curve at least 0.9, where 1 is the maximum; inactive means score below 0.9.
# Molecular target: Retinoic acid receptor alpha (Homo sapiens) (UniProt P10276)
# Test: ATG_DR5_RAR_CIS: Attagene CIS-FACTORIAL HepG2 Assay for human Retinoic Acid Receptor Alpha (RARE), DR5 submotif (AID 2282934);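 on AC50: reporter responds to endogenous RAR alpha beta and gamma in HepG2 not RARA alone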
# Conditions: HepG2 Attagene cis-factorial RARE DR5 reporter, mRNA; actives raise or lower the signal
# Method: ATG_CIS is a cell-based, multiplexed-readout assay that uses HepG2, a human liver cell line, with measurements taken at 24 hours after chemical dosing in a 24-well plate.ATG_DR5_RAR_CIS is one of 52 assay component(s) measured or calculated from the ATG_CIS assay. It is designed to make measurements of mRNA induction, a form of inducible reporter, as detected with fluorescence intensity signals by Reverse transcription polymerase chain reaction (RT-PCR) and Capillary electrophoresis technology.Data from the assay component ATG_DR5_RAR_CIS was analyzed into 1 assay endpoint. This assay endpoint, ATG_DR5_CIS, was analyzed with bidirectional fitting relative to DMSO as the negative control and baseline of activity. Using a type of inducible reporter, measures of mRNA for gain or loss-of-signal activity can be used to understand the reporter gene at the transcription factor-level as they relate to the gene RARA and RARB and RARG. Furthermore, this assay endpoint can be referred to as a primary readout, because this assay has produced multiple assay endpoints where this one serves a reporter gene function. To generalize the intended target to other relatable targets, this assay endpoint is annotated to the nuclear receptor intended target family, where the subfamily is non-steroidal.
# Human liver HepG2 cells are transiently transfected with multiple reporter transcription units (MRTUs) in 6-well plates using FuGene 6 reagent (Roche; 3 ml FuGene/1 mg DNA). The MRTU constructs are regulated by a cis-regulating element (promoter). […] A major difference between the CIS and TRANS system is that in CIS activities of endogenous TFs are measured, whereas the TRANS assay evaluates changes in activities of exogenous, chimeric NR-Gal4 proteins. […] At the end of 24 hour incubation, total RNA was isolated using TriZol reagent (Invitrogen). The isolated RNA is then reverse-transcribed using oligo(dT) primer and Mo-MLV reverse transcriptase (Invitrogen) with DNAse I (Ambion) treatment for 30 min. The one-tenth of the produced cDNA was amplified by PCR using Taq DNA polymerase (Invitrogen) and two reporter sequence-specific primers. The PCR products were fluorescently labeled by primer extension with 6-arboxyfluorescein (6-FAM) 5'-labeled reporter sequence-specific primer (2 min at 95 C, 20 s at 68 C and 10 min at 72 C) and these products were digested with 5U of HpaI (New England Biolabs) for 2h at 37 C. The fragments were purified using Qiaquick PCR columns (Qiagen), analyzed on an ABI 3130xL genetic analyzer (Applied Biosystems) with peak positions identified by using a set of X-rhodamine (ROX)-labeled MapMarker1000 molecular weight standards (BioVentures). The raw capillary electrophoresis data was processed using Attagraph software (Attagene).
# Sequence of Retinoic acid receptor alpha (Homo sapiens) (P10276 whole entry, looked up): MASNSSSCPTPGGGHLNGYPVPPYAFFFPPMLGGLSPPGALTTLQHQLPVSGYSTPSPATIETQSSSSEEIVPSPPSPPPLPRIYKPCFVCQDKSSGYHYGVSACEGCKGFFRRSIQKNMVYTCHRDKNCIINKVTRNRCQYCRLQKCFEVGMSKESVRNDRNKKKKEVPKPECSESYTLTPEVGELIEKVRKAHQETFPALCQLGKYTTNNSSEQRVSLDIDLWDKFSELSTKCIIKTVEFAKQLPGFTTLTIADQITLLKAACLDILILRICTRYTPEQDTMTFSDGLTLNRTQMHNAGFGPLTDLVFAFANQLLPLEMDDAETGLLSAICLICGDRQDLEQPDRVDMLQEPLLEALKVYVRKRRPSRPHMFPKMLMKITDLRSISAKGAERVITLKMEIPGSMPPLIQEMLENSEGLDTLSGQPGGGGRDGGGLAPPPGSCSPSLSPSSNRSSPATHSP
Compound,outcome,AC50
O=Cc1ccccc1O,inactive,–
NCCN1CCNCC1,inactive,–
CC(C)Cc1ccccc1,inactive,–
OC[C@@H](O)[C@H](O)[C@@H](O)[C@@H](O)CO,inactive,–
c1ccc2scnc2c1,inactive,–
C=C(C)C(=O)OCCN(C)C,inactive,–
CNC(=C[N+](=O)[O-])NCCSCc1ccc(CN(C)C)o1,inactive,–
NC(N)=NC(N)=NCCc1ccccc1,inactive,–
O=c1cc(-c2ccc(O)cc2)oc2cc(O)cc(O)c12,inactive,–
OCCCO,inactive,–
CC(C)(O)CCc1ccccc1,inactive,–
CCCCCCOc1ccc(O)cc1,inactive,–
O=C(C=Cc1ccccc1)OCCCc1ccccc1,inactive,–
CN(C)C(=O)Nc1ccccc1,inactive,–
O=C(O)CS,inactive,–
CC(C)Cc1ccc(C(C)C(=O)O)cc1 (stereo not given),inactive,–
CCCCCCCCCCCCOCCOS(=O)(=O)O,inactive,–
CCCCOC(=O)C(C)OC(=O)CCC (stereo not given),inactive,–
N#CCCCC(C#N)CCC#N (stereo not given),inactive,–
CCCCCCCCCCCCCC(=O)OCC,inactive,–

Compound,outcome,AC50
CCCCC1CCCCC(=O)O1 (stereo not given),inactive,–
Cc1ccncc1,inactive,–
CC(C)(C)C1CCC(O)CC1 (stereo not given),inactive,–
CCCCCCCCCCCCOC(C)=O,inactive,–
c1ccc(Sc2ccccc2)cc1,inactive,–
CCCCCCCCCO,inactive,–
C1=COCCC1,inactive,–
CCC(C)(C)C1CCC(=O)CC1,inactive,–
CN1CCc2cccc3c2[C@H]1Cc1ccc(O)c(O)c1-3,–,1670 nM (active)
C=C(C)C(=O)OCCC(C)OC(=O)C(=C)C (stereo not given),inactive,–
CCC(C)COC(=O)CC(C)C (stereo not given),inactive,–
O=C(OCc1ccccc1)c1ccccc1O,inactive,–
NS(=O)(=O)c1cc(C(=O)O)c(NCc2ccco2)cc1Cl,inactive,–
COc1ccc(C(C)=O)cc1,inactive,–
CCC(C)C1CCCCC1=O (stereo not given),inactive,–
C[C@]12CC[C@@H]3c4ccc(O)cc4CC[C@H]3[C@@H]1CC[C@@H]2O,inactive,–
C=C(C)C(=O)OCCC[Si](OC)(OC)OC,inactive,–
CCO[Si](CC)(OCC)OCC,inactive,–
C=CC(C)CCCC(C)(C)O (stereo not given),inactive,–
O=S1(=O)CC=CC1,inactive,–

# Reference: PubChem BioAssay (EPA / NIEHS)
